The values below come from PubChem BioAssay AID1224921 (Broad Institute, 2016).

Among all 1,400 compounds or so, about 350 (25%) were called active. Not shown: some 2% with an inconclusive outcome. Not all results are given here. Results with a measured potency or affinity are listed apart. A number with no mark means an inactive call. The rule behind the calls is not given here.

The assay is described as follows: inhibitors of Clostridioides difficile proliferation – 4-point retest, confirmation (AID 1224921).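 Note: plate controls were DMSO wells for no effect and levofloxacin 16 µg/mL wells for full effect.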 The conditions noted are these: Clostridioides difficile clinical isolate growth, OD600, 24 h, stronger effect = lower value; at 30 µM unless noted.
Regarding `COc1ccccc1C#Cc1ccc([C@@H]2[C@@H](CO)N(C(=O)C3CCCCC3)[C@H]2C#N)cc1`, the max activity was 12.6% [at 1.95 µM].
The figure for `COc1ccccc1C#Cc1ccc([C@H]2[C@@H](CO)N(C(=O)C3CC3)[C@H]2C#N)cc1` is 12.6%; for `COc1ccccc1C#Cc1ccc([C@@H]2[C@@H](C#N)N(C(=O)C3CCCCC3)[C@H]2CO)cc1` it is 30.9%.
For `N#C[C@H]1[C@@H](c2ccc(C#Cc3ccccc3F)cc2)[C@@H](CO)N1C(=O)C1CCC1`, the max activity was -4.04%.
As for `COc1cccc(C#Cc2ccc([C@@H]3[C@@H](C#N)N(C(=O)C4CCCCC4)[C@H]3CO)cc2)c1`, the figure is 32.5%.
As for `COc1ccccc1C#Cc1ccc([C@H]2[C@@H](C#N)N(C(=O)C3CCC3)[C@H]2CO)cc1`, the max activity was 29.5% [at 8 µM].
With `COc1cccc(C#Cc2ccc([C@H]3[C@@H](CO)N(C(=O)C4CCC4)[C@H]3C#N)cc2)c1`, the max activity is 29% [at 8 µM].
Regarding `N#C[C@@H]1[C@@H](c2ccc(C#Cc3cccc(F)c3)cc2)[C@H](CO)N1C(=O)C1CCC1`, the max activity is 24.5% [at 0.5 µM].
For the molecule `C[C@H](C(=O)N(C)C[C@@H]1OCc2ccccc2-c2ccccc2C(=O)N([C@H](C)CO)C[C@H]1C)c1ccccc1`, the max activity was -11.2% [at 1.95 µM].
For the molecule `CCCC(=O)Nc1ccc2c(c1)C(=O)N(C)C[C@@H](OC)[C@H](C)CN(Cc1ccccc1)[C@@H](C)CO2`, the max activity was 26.7%.
The figure for `O=C(C[C@H]1CC[C@H](NC(=O)C2CCOCC2)[C@@H](CO)O1)Nc1nccs1` is -4.31% [at 1.95 µM]; for `C[C@H]1CN([C@@H](C)CO)S(=O)(=O)c2ccc(C#Cc3ccc(F)cc3)cc2O[C@@H]1CN(C)S(C)(=O)=O` it is -17.5% [at 1.95 µM].
As to `CCCC#Cc1ccc2c(c1)O[C@H](CN(C)Cc1ccncc1)[C@H](C)CN([C@@H](C)CO)S2(=O)=O`, the max activity is -13.4% [at 8 µM].
Consider `CCCC(=O)Nc1ccc2c(c1)OC[C@@H](C)N(C(=O)c1ccccc1F)C[C@@H](C)[C@H](OC)CN(C)C2=O`, for which the max activity was -11% [at 1.95 µM].
In the case of `CO[C@@H]1CN(C)C(=O)c2cc(NC(=O)c3cccc(F)c3)ccc2OC[C@@H](C)N(C(C)=O)C[C@@H]1C`, the max activity was 7.72%.
The figure for `C[C@@H]1CN([C@H](C)CO)C(=O)c2ccccc2-c2ccccc2CO[C@H]1CN(C)S(=O)(=O)c1ccc(Cl)cc1` is 34.1%; for `CCCN1C[C@H](C)[C@H](OC)CN(C)C(=O)c2cc(NC(=O)Nc3cccc(OC)c3)ccc2OC[C@@H]1C` it is 17.5% [at 35 µM]; for `C[C@@H]1CN([C@@H](C)CO)C(=O)c2cccc(NS(C)(=O)=O)c2O[C@H]1CN(C)Cc1ccccc1` it is 16.6%.
As for `C[C@H]1CN([C@@H](C)CO)C(=O)c2cccc(NS(=O)(=O)c3ccccc3)c2O[C@H]1CN(C)Cc1ccc(Cl)c(Cl)c1`, the figure is 33.4%.
For the molecule `C[C@@H]1CN([C@@H](C)CO)C(=O)c2cccc(NS(C)(=O)=O)c2O[C@@H]1CN(C)Cc1ccccc1`, the max activity was -11.2% [at 8 µM].
Turning to `C[C@H](CO)N1C[C@H](C)[C@H](CN(C)Cc2ccccc2)Oc2c(NS(C)(=O)=O)cccc2C1=O`, the max activity was 24.8%.
On to `C[C@@H]1CN([C@@H](C)CO)C(=O)c2cc(NC(=O)Nc3ccc(C(F)(F)F)cc3)ccc2O[C@@H]1CN(C)Cc1ccc(Oc2ccccc2)cc1`, for which the max activity was 30.2%.
As for `O=C(C[C@H]1C=C[C@H](NC(=O)c2ccncc2)[C@@H](CO)O1)Nc1ccc(-c2ccccc2)cc1`, the figure is -5.7% [at 0.5 µM]; as for `COc1ccc(COC[C@@]23Oc4ccccc4[C@@H](NC(=S)N2C)[C@H]3CO[Si](C)(C)C(C)(C)C)cc1`, 23.7%.
With `O=C(C[C@H]1C[C@H]2c3cc(NC(=O)Nc4ccccc4)ccc3O[C@H]2[C@@H](CO)O1)NC1CCCC1`, the max activity is -20.3% [at 1.95 µM].
The figure for `C[C@H]1CN([C@@H](C)CO)S(=O)(=O)c2ccc(C3=CCCCC3)cc2O[C@@H]1CN(C)Cc1cccnc1` is 31.2%; for `COc1cccc(NC(=O)N(C)C[C@H]2Oc3cc(C#CC4(O)CCCC4)ccc3S(=O)(=O)N([C@@H](C)CO)C[C@H]2C)c1` it is -5.35% [at 0.5 µM].
As for `CO[C@H]1CN(C)C(=O)c2ccc(NC(=O)c3ccccc3F)cc2OC[C@@H](C)N(CC2CC2)C[C@@H]1C`, the figure is -8.61% [at 0.5 µM].
With `C[C@@H]1CN([C@@H](C)CO)C(=O)c2cc(NC(=O)Nc3cccc4ccccc34)ccc2O[C@@H](C)CCCCO[C@H]1CN(C)Cc1ccccc1`, the max activity is 42%.
The figure for `COc1ccc(CN(C)C[C@@H]2OCCCC[C@@H](C)Oc3ccc(NC(=O)Nc4cccc5ccccc45)cc3C(=O)N([C@H](C)CO)C[C@H]2C)cc1` is 17.7% [at 1.95 µM]; for `COc1ccc(CN(C)C[C@@H]2OCCCC[C@H](C)Oc3ccc(NC(=O)Nc4cccc5ccccc45)cc3C(=O)N([C@@H](C)CO)C[C@H]2C)cc1` it is 25.5%.
As for `COc1ccc(CN(C)C[C@@H]2OCCCC[C@@H](C)Oc3ccc(NC(=O)Nc4cccc5ccccc45)cc3C(=O)N([C@@H](C)CO)C[C@H]2C)cc1`, the figure is 29.5% [at 8 µM]; as for `CC(C)(C)[S@@](=O)N1Cc2cc(C(=O)NCc3ccc4c(c3)OCO4)nc(-c3cccc(-c4cccnc4)c3)c2[C@H]1CCO`, 31.3% [at 35 µM]; as for `O=C(C[C@@H]1C=C[C@H](NC(=O)c2cccnc2)[C@H](CO)O1)NCc1ccc(Cl)c(Cl)c1`, -13.7% [at 1.95 µM].
The figure for `Cc1ccc(-c2ccc3c(c2)O[C@@H](CN(C)Cc2cccnc2)[C@H](C)CN([C@@H](C)CO)S3(=O)=O)cc1` is 41.8%; for `C[C@H](NC(=O)C[C@@H]1CC[C@@H]2[C@H](COC[C@H](O)CN2C(=O)Nc2cc(Cl)cc(Cl)c2)O1)c1ccccc1` it is 24.8% [at 8 µM]; for `C[C@H](NC(=O)C[C@@H]1CC[C@@H]2[C@H](COC[C@@H](O)CN2C(=O)Nc2cc(Cl)cc(Cl)c2)O1)c1ccccc1` it is 14% [at 1.95 µM].
Consider `C[C@@H]1CN([C@@H](C)CO)S(=O)(=O)c2ccc(C#CCN(C)C)cc2O[C@H]1CN(C)C(=O)c1ccccc1F`, for which the max activity was 7.9%.
The figure for `N#C[C@@H]1[C@@H](c2ccc(/C=C/c3ccccc3)cc2)[C@@H](CO)N1C(=O)C1CCC1` is 38.2% [at 35 µM]; for `COc1ccc(C(=O)Nc2ccc3c(c2)OC[C@H](C)N(C(C)=O)C[C@@H](C)[C@H](OC)CN(C)C3=O)cc1` it is -10.5%; for `C[C@H](CO)N1C[C@H](C)[C@@H](CN(C)S(C)(=O)=O)OCCCC[C@H](C)Oc2ccc(NC(=O)Nc3cccc4ccccc34)cc2C1=O` it is 7.82%.
As for `COc1ccc(-c2ccc([C@H]3[C@@H](C#N)N(C(=O)C4CCCC4)[C@@H]3CO)cc2)cc1`, the figure is 25.1% [at 35 µM].
The figure for `CCCC(=O)Nc1ccc2c(c1)C(=O)N(C)C[C@@H](OC)[C@H](C)CN(CC1CCOCC1)[C@@H](C)CO2` is -8.25%; for `C[C@@H]1CN([C@H](C)CO)S(=O)(=O)c2ccc(C#CC3CC3)cc2O[C@H]1CN(C)Cc1ccncc1` it is 29.7% [at 8 µM].
Regarding `O=C(C[C@@H]1CC[C@H](NC(=O)CCN2CCCCC2)[C@@H](CO)O1)Nc1nccs1`, the max activity is -9.66% [at 1.95 µM].
The figure for `C[C@@H]1CCCCO[C@H](CN(C)Cc2ccc(C(F)(F)F)cc2)[C@H](C)CN([C@@H](C)CO)C(=O)c2cc(NS(C)(=O)=O)ccc2O1` is 30.2%; for `O=C(C[C@H]1C=C[C@H](NC(=O)c2ccccn2)[C@@H](CO)O1)NCc1cc(F)cc(F)c1` it is -9.02% [at 8 µM].
As for `O=C(C[C@H]1C[C@H]2c3cc(NC(=O)Nc4ccc(C(F)(F)F)cc4)ccc3O[C@H]2[C@@H](CO)O1)NCc1ccc2c(c1)OCO2`, the figure is -6.78% [at 1.95 µM]; as for `CO[C@@H]1CN(C)C(=O)c2cc(NS(=O)(=O)c3cn(C)cn3)ccc2OC[C@@H](C)N(Cc2cccc(C(F)(F)F)c2)C[C@H]1C`, 28.5%; as for `Cc1noc(C)c1NC(=O)N[C@@H]1CC[C@H](CC(=O)Nc2ccc(-c3ccccc3)cc2)O[C@H]1CO`, 26.4%.
The figure for `O=C(Nc1ccc(F)cc1)Nc1ccc2c(c1)[C@H]1C[C@@H](CC(=O)N3CCCCC3)O[C@H](CO)[C@H]1O2` is -19.5% [at 2.1 µM]; for `CCCN1C[C@@H](C)[C@@H](OC)CN(C)C(=O)c2cc(NC(=O)c3cccc(OC)c3)ccc2OC[C@H]1C` it is -8.56% [at 0.5 µM].
Turning to `CC(C)CC#Cc1ccc2c(c1)O[C@H](CN(C)CC1CC1)[C@H](C)CN([C@H](C)CO)S2(=O)=O`, the max activity was 6.75%.
Take `COCC(=O)Nc1ccc2c(c1)OC[C@H](C)N(Cc1cncnc1)C[C@@H](C)[C@H](OC)CN(C)C2=O`: the max activity was -11.5%.
Consider `COc1ccc(CNC(=O)N(C)C[C@H]2OCc3ccccc3-c3c(n(C)c4ccccc34)C(=O)N([C@@H](C)CO)C[C@@H]2C)cc1`, for which the max activity was 30.4%.
On to `C[C@H]1CN([C@@H](C)CO)C(=O)CCCn2nncc2CO[C@H]1CN(C)S(=O)(=O)c1ccc(Oc2ccccc2)cc1`, for which the max activity was 10.4%.
As to `C[C@@H]1CN([C@@H](C)CO)C(=O)c2cc(NC(=O)Cc3ccccc3)ccc2O[C@@H]1CN(C)C(=O)Nc1ccccc1`, the max activity was -11.4% [at 0.5 µM].
For the molecule `C[C@@H]1CN([C@H](C)CO)C(=O)c2cc(NC(=O)Cc3ccccc3)ccc2O[C@@H]1CN(C)C(=O)Nc1ccccc1`, the max activity is -4.25%.
The figure for `C[C@H]1CN([C@@H](C)CO)C(=O)c2cc(NC(=O)Cc3ccccc3)ccc2O[C@H]1CN(C)C(=O)Nc1ccccc1` is -15.5%; for `C[C@H](CO)N1C[C@H](C)[C@H](CN(C)C(=O)Nc2ccc(C(F)(F)F)cc2)Oc2ncc(C3=CCCC3)cc2C1=O` it is 32.4%.
Take `C[C@H](CO)N1C[C@H](C)[C@H](CN(C)C(=O)Nc2ccccc2)Oc2ccc(NC(=O)Cc3ccccc3)cc2C1=O`: the max activity is -7.38%.
